Data: PubChem BioAssay
The source made the active and inactive calls.

What was measured:
[1] = optical density shifts of acrAB sulA E. coli – strain DRC41, OD650, 48 h, E. coli filamentation inducer project, primary screen (AID 1152); settings: higher = more signal, called active from +8 up or from −8 down;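 also: E. coli MC1000 strain DRC41 lacking acrAB efflux pump and sulA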
[2] = probe aLefty1 binding on compound microarray – biochemical, small-molecule microarray, 635/667 nm fluorescence, primary screen (AID 1153); settings: higher = more signal;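 also: score merges spot fluorescence with signal-to-noise ratio from the scanned slide images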
[3] = plasmodial surface anion channel blockers, osmotic lysis – cell-based, P. falciparum Indochina, OD700, 1 h, primary screen (AID 1154); settings: P. falciparum Indochina infected RBC osmotic lysis, higher = more signal, called active from +8 up or from −8 down
[4] = plasmodial surface anion channel blockers, osmotic lysis – cell-based, P. falciparum Indochina, OD700, 2 h, primary screen (AID 1155);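 also: lysis reports solute entry through the parasite surface anion channel PSAC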; settings: P. falciparum Indochina infected erythrocytes, higher = more signal, called active from +8 up or from −8 down
[5] = changes in parasitized red cell lysis, either direction – P. falciparum Indochina, OD700, 3 h, PSAC antagonist project, primary screen (AID 1156); settings: P. falciparum-infected erythrocytes, osmotic lysis, higher = more signal, called active from +8 up or from −8 down
[6] = plasmodial surface anion channel blockers, osmotic lysis – cell-based, P. falciparum Indochina, OD700, 18 h, primary screen (AID 1157); settings: P. falciparum Indochina infected erythrocytes, osmotic lysis OD700, 18 h; higher = more signal, called active from +8 up or from −8 down
[7] = S6 kinase pathway phospho-S6 level changes – cell-based, A549, cytoblot, luminescence, serum-stimulated, primary screen (AID 1158); settings: 5 h, higher = more signal;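 also: serum-stimulated A549 lung adenocarcinoma cells; signal is phosphorylated S6 detected by cytoblot immunostaining with HRP secondary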
[8] = molecular target: NADPH oxidase 2 (Homo sapiens) (UniProt P04839); experiment: compounds shifting NOX2 Amplex Red fluorescence – cell-based, HEK293-NOX2, PMA-stimulated, NOX inhibitor project, primary screen (AID 1159); settings: 45 min, higher = more signal, called active from +8 up or from −8 down; also: test concentration not given here
NADPH oxidase 2 (Homo sapiens), sequence (P04839 whole entry, looked up): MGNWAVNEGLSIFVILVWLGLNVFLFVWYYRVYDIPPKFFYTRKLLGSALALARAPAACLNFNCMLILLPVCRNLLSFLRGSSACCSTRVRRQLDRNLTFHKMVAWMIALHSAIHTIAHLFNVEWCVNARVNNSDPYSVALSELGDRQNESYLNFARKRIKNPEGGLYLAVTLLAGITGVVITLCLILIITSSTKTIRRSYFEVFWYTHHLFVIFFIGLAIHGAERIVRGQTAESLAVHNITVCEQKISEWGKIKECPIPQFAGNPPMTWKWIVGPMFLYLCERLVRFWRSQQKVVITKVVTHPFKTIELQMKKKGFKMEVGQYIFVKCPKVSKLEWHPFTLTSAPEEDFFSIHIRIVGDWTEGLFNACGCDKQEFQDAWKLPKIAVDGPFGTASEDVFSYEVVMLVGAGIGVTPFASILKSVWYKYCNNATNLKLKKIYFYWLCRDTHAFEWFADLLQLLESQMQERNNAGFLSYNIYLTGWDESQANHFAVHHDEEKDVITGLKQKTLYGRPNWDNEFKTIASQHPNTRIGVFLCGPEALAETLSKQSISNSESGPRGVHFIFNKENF

[9] = molecular target: NADPH oxidase 4 (Homo sapiens) (UniProt Q9NPH5); experiment: compounds shifting NOX4 Amplex Red fluorescence – cell-based, HEK293-NOX4, tetracycline-induced, NOX inhibitor project, primary screen (AID 1160); settings: HEK293-NOX4, Amplex Red H2O2 fluorescence, 45 min; higher = more signal, called active from +8 up or from −8 down
NADPH oxidase 4 (Homo sapiens), sequence (Q9NPH5 whole entry, looked up): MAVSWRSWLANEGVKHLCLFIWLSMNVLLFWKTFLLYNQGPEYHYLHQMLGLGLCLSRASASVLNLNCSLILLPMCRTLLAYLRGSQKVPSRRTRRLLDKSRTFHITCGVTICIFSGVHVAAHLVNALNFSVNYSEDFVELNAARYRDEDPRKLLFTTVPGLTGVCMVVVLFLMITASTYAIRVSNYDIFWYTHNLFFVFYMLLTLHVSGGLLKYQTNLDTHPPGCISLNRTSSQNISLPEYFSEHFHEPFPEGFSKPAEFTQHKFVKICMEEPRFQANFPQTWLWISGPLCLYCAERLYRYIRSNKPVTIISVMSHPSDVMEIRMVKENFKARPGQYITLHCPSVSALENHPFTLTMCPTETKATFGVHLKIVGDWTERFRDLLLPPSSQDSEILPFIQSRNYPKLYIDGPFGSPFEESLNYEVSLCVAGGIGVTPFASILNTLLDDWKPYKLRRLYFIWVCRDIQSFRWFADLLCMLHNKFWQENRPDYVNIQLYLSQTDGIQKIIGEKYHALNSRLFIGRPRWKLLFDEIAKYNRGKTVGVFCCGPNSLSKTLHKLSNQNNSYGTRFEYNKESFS

[10] = molecular target: NADPH oxidase 5 (Homo sapiens) (UniProt Q96PH1); experiment: compounds shifting NOX5 Amplex Red fluorescence – cell-based, HEK293-NOX5, NOX inhibitor project, primary screen (AID 1161); settings: HEK293-NOX5, ionomycin, 45 min, higher = more signal
NADPH oxidase 5 (Homo sapiens), sequence (Q96PH1 whole entry, looked up): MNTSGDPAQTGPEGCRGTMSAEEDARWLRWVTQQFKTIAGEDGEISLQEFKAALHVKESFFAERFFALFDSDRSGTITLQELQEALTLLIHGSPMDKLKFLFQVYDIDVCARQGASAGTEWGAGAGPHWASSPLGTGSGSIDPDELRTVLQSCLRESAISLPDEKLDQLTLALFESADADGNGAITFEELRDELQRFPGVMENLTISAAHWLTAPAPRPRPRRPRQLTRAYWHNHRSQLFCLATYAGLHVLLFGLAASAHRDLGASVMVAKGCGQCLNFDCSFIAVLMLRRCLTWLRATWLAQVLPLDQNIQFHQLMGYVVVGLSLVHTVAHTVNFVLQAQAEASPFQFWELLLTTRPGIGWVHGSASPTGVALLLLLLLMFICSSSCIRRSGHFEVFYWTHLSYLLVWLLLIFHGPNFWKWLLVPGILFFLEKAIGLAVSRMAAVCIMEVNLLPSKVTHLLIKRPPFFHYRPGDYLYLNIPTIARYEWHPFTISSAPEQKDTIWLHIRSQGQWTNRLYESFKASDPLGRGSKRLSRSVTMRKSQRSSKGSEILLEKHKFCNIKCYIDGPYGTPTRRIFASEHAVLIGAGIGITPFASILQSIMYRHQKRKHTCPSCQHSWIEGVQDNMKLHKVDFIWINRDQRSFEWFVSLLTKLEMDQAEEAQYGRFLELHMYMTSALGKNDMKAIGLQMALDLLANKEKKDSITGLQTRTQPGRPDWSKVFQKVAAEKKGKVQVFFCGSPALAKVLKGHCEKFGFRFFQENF

| SMILES | z-score [1] | composite z-score [2] | z-score [3] | z-score [4] | z-score [5] | z-score [6] | z-score [7] | z-score [8] | z-score [9] | z-score [10] |
| --- | --- | --- | --- | --- | --- | --- | --- | --- | --- | --- |
| COCCOC(=O)N1C(=O)[C@@]2(c3cc(C#CCNC(N)=O)ccc31)[C@H](c1ccccc1OCCO)N1[C@H](c3ccccc3)[C@H](c3ccccc3)OC(=O)[C@H]1[C@@H]2C(N)=O | -0.816 (inactive) | -0.111 | 4.2 (inactive) | 0.655 (inactive) | 0.4 (inactive) | 0.344 (inactive) | -0.463 | 2.29 (inactive) | -0.672 (inactive) | -0.584 |
| CC(C)OC(=O)CC(=O)CC(O)c1ccc(C#N)cc1 (stereo not given) | 0.567 (inactive) | 0.213 | 1.96 (inactive) | -0.344 (inactive) | -0.745 (inactive) | -1.79 (inactive) | 1.02 | 0.574 (inactive) | -0.518 (inactive) | -0.252 |
| COC(=O)c1ccc(C(O)C2C=CC3C(=O)N(c4ccccc4)C(=O)C3N2Nc2ccc(C#N)cc2)o1 (stereo not given) | -0.855 (inactive) | 0.117 | 6.87 (inactive) | 1.66 (inactive) | 1.36 (inactive) | 0.975 (inactive) | -0.757 | -0.499 (inactive) | -4.57 (inactive) | -2.23 |
| O=C1OCC=C[C@H]2OC34C=CCN(c5ccc(Cl)cc5)C(=O)[C@H]3N(CCCCCCO)C(=O)[C@@H]4[C@@H]12 (stereo not given in full) | 0.49 (inactive) | 0.135 | 1.73 (inactive) | 0.398 (inactive) | 0.497 (inactive) | 0.476 (inactive) | -0.243 | 1.42 (inactive) | -0.583 (inactive) | 1.96 |
| COC(=O)C1=CC(CCCO)=CC(C2CC2)N(Cc2sc3ccccc3c2Cl)C=C1C(=O)OC (stereo not given) | -0.899 (inactive) | 0.335 | 10.6 (active) | 2.09 (inactive) | 0.901 (inactive) | 1.23 (inactive) | -0.18 | -0.986 (inactive) | -1.76 (inactive) | 0.19 |
| O=C1C[C@]2(c3ccc([N+](=O)[O-])cc3)C(=O)N(CC(F)(F)F)c3cc(CO)ccc3[C@H]2N1CC12CC3CC(CC(C3)C1)C2 | 0.458 (inactive) | -0.629 | 0.56 (inactive) | -0.365 (inactive) | 0.12 (inactive) | 0.255 (inactive) | 0.229 | -0.347 (inactive) | 0.375 (inactive) | 0.0968 |
| CCOC(=O)C1=CC[C@@H](c2ccccc2)N(S(=O)(=O)c2ccc(C)cc2)[C@H]1C(=O)OCC | -0.488 (inactive) | 0.632 | 3.81 (inactive) | 1.17 (inactive) | -0.54 (inactive) | 0.583 (inactive) | -0.338 | 0.439 (inactive) | -1.45 (inactive) | -0.75 |
| COCCOC(=O)N1C(=O)[C@@]2(c3cc(C#CCC(C(=O)OC)C(=O)OC)ccc31)[C@H](C(=O)N1CCN(c3ncccn3)CC1)[C@H]1C(=O)O[C@H](c3ccccc3)[C@H](c3ccccc3)N1[C@@H]2c1ccc(OCCO)cc1 | 3.02 (inactive) | -0.0511 | 17.3 (active) | 3.12 (inactive) | -0.153 (inactive) | 0.857 (inactive) | 2.2 | 1.41 (inactive) | 1.43 (inactive) | 0.897 |
| C=C[C@H](COC(C)=O)N(Cc1ccc(OC(C)=O)c(OC)c1)S(=O)(=O)c1ccc(Br)cc1 | 1.49 (inactive) | 0.19 | 3.23 (inactive) | -1.11 (inactive) | -0.827 (inactive) | -1.15 (inactive) | 2 | -4.68 (inactive) | -0.87 (inactive) | -1.95 |
| O=C/C=C/c1ccc2c(c1)OCO2 | 0.586 (inactive) | -0.205 | -0.448 (inactive) | -1.11 (inactive) | 0.321 (inactive) | -2.47 (inactive) | 1.25 | -0.41 (inactive) | -0.502 (inactive) | 0.961 |
| C=CCC(OC(C)=O)[C@@H]1[C@@H](N(Cc2cccc3ccccc23)C(=O)c2cccc3ccccc23)c2cc(OCCCO)ccc2N1C(=O)c1ccc2ccccc2n1 (stereo not given in full) | -0.773 (inactive) | 0.0622 | 1.1 (inactive) | 0.613 (inactive) | -0.249 (inactive) | 0.532 (inactive) | 0.443 | -0.62 (inactive) | -0.419 (inactive) | -2.42 |
